Most compounds without a hit are left out; they make up all but 2.7% or so of the library.
ALOX12 inh: Primary qHTS assay for inhibitors of human arachidonate 12S-lipoxygenase (ALOX12): Round 2; purified 12hLO, xylenol orange hydroperoxide absorbance; Polyunsaturated fatty acid lipoxygenase ALOX12 (Homo sapiens), P18054; AID 1671190, 2021; 1.1% of 580,000 active; Potency, µM (top dose mostly 108 µM), for inactives: top-dose activity change, negative = inhibition, most hits filed as inhibitors; also: potency is read from the fitted curve at half-maximal effect; % is scaled to controls: 0 for no effect and ±100 for the full control effect
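Hydroperoxide product was detected by ferrous iron/xylenol orange as the 573 to 405 nm absorbance ratio. Arachidonic acid at 40 uM (final) was turned over for 30 min at room temperature by 150 nM human 12hLO, pH 7.0 Hepes buffer, after 15 min compound preincubation.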
A549 tox: Nrf2 qHTS screen for inhibitors: counterscreen for cytotoxicity | AID 504648, 2011 | A549 ARE-Fluc cells, CellTiter-Fluor viability, 18-24 h | Potency, µM (doses to about 46 µM), without a hit: top-dose activity change, negative = cytotoxicity, most hits filed as inhibitors | 0.16% of 390,000 active; also: potency is read from the fitted curve at half-maximal effect; % is scaled to controls: 0 for no effect and ±100 for the full control effect
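A549 ARE_Fluc cells in 5% FBS OPTI-MEM were exposed to compounds in concentration-response for 18-24 h at 37 deg C. Viability was read by CellTiter-Fluor fluorescence (Ex 405/Em 525) after 30 min, before the luciferase read.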
LDHA block: qHTS assay for inhibitors of human lactate dehydrogenase; L-lactate dehydrogenase A chain (Homo sapiens), P00338; purified LDHA, NADH/diaphorase-resazurin fluorescence; active compounds read low; activity change, % (values are at about 110 or 230 µM); 0.15% of 480,000 active; AID 1347041, 2019; in the data active = activity change below about -30%; inconclusive = mostly about -25% to -30%;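 also: plate controls were DMSO wells for no effect and wells without enzyme for full effect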
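Resorufin fluorescence (ex540/em590), read at 0 and 20 min after diaphorase/resazurin addition, reports the NADH left after a 5 min room-temperature reaction of 2 nM human LDH5 with 0.06 mM NADH and 0.2 mM pyruvate.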
Nrf2 ARE act: qHTS of Nrf2 Activators. AREc32 ARE-luciferase reporter (MCF7-derived line), luminescence, 24 h. Potency, µM (highest dose often 46.1 µM), for inactives: at the top dose activation, hits mostly activators. 0.31% of 410,000 active. AID 624171, 2012; also: potency is read from the fitted curve at half-maximal effect; % of control where 0% means no effect; nearly all actives have a fitted effect of over 65% in size
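Quantitative high-throughput format: AREc32 reporter cells, 1000 per well, received compound by pin transfer and were incubated 24 hr at 37 deg C, 5% CO2, before Steady-Glo luminescence detection.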
Nrf2 inh: Nrf2 qHTS screen for inhibitors; 2.1% of 360,000 active; AID 504444, 2011; A549 ARE-Fluc reporter, luciferase luminescence, 18-24 h; Potency, µM (top dose mostly 46 µM), for the others: top-dose activity change, negative = inhibition, most hits filed as inhibitors; also: potency is read from the fitted curve at half-maximal effect; % is scaled to controls: 0 for no effect and ±100 for the full control effect; nearly all actives have a fitted effect of over 60% in size
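Cells were seeded and rested 2 h, then exposed to compounds for 18-24 h. CellTiter-Fluor was read first as a viability measure. BugLite was added 15 min before the final luminescent read of ARE-luciferase activity in A549 cells.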
IDH1 R132H inh: qHTS for Inhibitors of mutant isocitrate dehydrogenase 1 (IDH1): qHTS; IDH1-R132H enzyme, NADPH consumption, diaphorase/resazurin fluorescence; Potency, µM (top dose mostly 76.6 µM), for the others: top-dose activity change, negative = inhibition, actives largely listed as inhibitors; 0.093% of 390,000 active; AID 602179, 2012; also: potency is read from the fitted curve at half-maximal effect; % is scaled to controls: 0 for no effect and ±100 for the full control effect; nearly all actives have a fitted effect of over 65% in size
Target sequence (O75874 whole entry R132H, stated change not applied): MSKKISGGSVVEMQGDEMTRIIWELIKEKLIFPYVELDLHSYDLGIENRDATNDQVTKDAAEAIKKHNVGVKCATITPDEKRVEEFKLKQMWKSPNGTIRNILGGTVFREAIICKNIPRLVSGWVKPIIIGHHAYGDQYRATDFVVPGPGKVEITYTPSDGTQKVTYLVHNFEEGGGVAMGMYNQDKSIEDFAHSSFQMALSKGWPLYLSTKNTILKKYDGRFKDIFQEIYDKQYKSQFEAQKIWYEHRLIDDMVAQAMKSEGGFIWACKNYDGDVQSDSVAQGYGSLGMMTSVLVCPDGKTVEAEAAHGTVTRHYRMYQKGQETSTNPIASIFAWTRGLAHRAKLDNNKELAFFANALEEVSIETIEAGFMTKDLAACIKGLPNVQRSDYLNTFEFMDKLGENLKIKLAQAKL
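IDH1-R132H (0.5 ug/mL dispensed) in pH 7.5 Tris buffer was preincubated 30 min with compound, then given a substrate mix of 0.016 mM NADPH and 2 mM alpha-KG for 80 min at room temperature; remaining NADPH was read by diaphorase/resazurin fluorescence.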
An asterisk follows results filed as active; ? = inconclusive; · = no result shown; ! = a repeat was not active; [ ] = dose if it differs, or a comment. Unless noted, calls follow the shape of the dose curve; as a rule, active = well fitted curve in the direction sought with a large enough effect; inconclusive = small, poorly fitted or top-dose-only effect, or another doubt; inactive = no such curve, though single readings can be large; an effect the other way counts as inactive or inconclusive.

SMILES	ALOX12 inh	A549 tox	LDHA block	Nrf2 ARE act	Nrf2 inh	IDH1 R132H inh
CCC(C)NC(=O)c1ccc(CNC(=O)C2CCCCC2)cc1 (stereo not given)	-0.7%	·	5.4	·	·	·
O=C(NNC(=O)c1sc2cccc(Cl)c2c1Cl)NC1CCCCC1	-4.0%	-12.0%	-5.8	-0.6%	9.2µM*	-2.0%
O=C(NN=Cc1c(O)ccc2ccccc12)c1ccc2c(c1)OCO2	113.5%	?	2.5	0.1%	16.4µM*	17.8%
Cc1cc2c(Nc3ccccc3O)ncnc2s1	?	·	0.0	11.2µM*	·	4.5%
Cc1cc(C(=O)NC(=S)Nc2ccccc2N2CCOCC2)ccc1[N+](=O)[O-]	28.2µM*	9.5%	-12.1	-0.6%	12.4%	-1.9%
Cc1cc(-c2ccc(C)c(S(=O)(=O)N3CCN(c4ccc(F)cc4)CC3)c2)on1	-2.5%	-5.9%	-4.2	-0.3%	8.2µM*	20.4%
COCCCNC(=S)N1CCN(c2nc(-c3ccccc3)cs2)CC1	-2.5%	1.1%	-0.6	3.4%	11.6µM*	-0.6%
COc1cccc(C(=O)N2CCN(c3cc(-c4cccs4)[nH]n3)CC2)c1OC	42.7%	·	·	·	·	·
Cc1[nH]n2c(=O)cc(-c3ccc(Cl)cc3)nc2c1-c1ccc(F)cc1	22.4µM*	·	6.3	·	·	·
CCNC(=S)NNC(=S)NCC1CCCO1 (stereo not given)	39.3%	·	0.2	·	·	·
Cc1ccc(SCCN2CCN(C)CC2)cc1	39.8µM*	4.7%	-0.9	-0.5%	11.1%	-9.6%
CCOc1ccc(C(=O)Nc2sc(C)c(CC)c2C#N)cc1	?	·	-0.3	·	·	·
COc1ccc(C(=O)N2C[C@@H](F)[C@@H](OCc3nc4ccc(F)cc4[nH]3)C2)cc1	23.2%[176 µM]	·	·	·	·	·
CC1CCN(S(=O)(=O)c2ccc3nc(NC4CCCCCC4)ccc3c2)CC1	?	·	9.9	·	·	·
Cc1nc2nc(-c3ccco3)[nH]n2c(=O)c1C	?	13.5%	4.0	11.2µM*	·	14.7%
CCCC(=O)NC(c1ccc(C)cc1)c1ccc2cccnc2c1O (stereo not given)	·	-0.3%	8.9	-0.7%	?	-4.7%
Cc1ccc(/C=C/C(=O)N2CCN(S(=O)(=O)c3c(C)c(C)cc(C)c3C)CC2)o1	?	-2.8%	4.6	15.6%	-7.5%	4.3%
O=C(NCCC1CCCC1)c1cccc2ncccc12	3.5%	·	11.6	·	·	·
N#Cc1nc(C2CC2)oc1N1CCN(Cc2ccc(F)cc2Cl)CC1	-11.0%	·	-0.2	·	·	·
O=C(CN1C(=O)NC(Cc2c[nH]c3ccccc23)C1=O)Nc1cccc(F)c1 (stereo not given)	-4.9%	·	11.6	·	·	·
CCSc1nc(-c2ccco2)ccc1C#N	6.31µM*	-11.4%	-0.4	?	23.9%	4.3%
COc1ccc(C2=NN(c3nc(C(=O)O)cs3)C(O)(C(F)(F)F)C2)c(OC)c1 (stereo not given)	1.6%	-6.3%	-63.5*	11.1%	15.0%	-6.1%
S=C(NCCc1ccccc1)N/N=C/c1ccccc1Cl	39.8µM*	12.4%	-7.6	4.1%	-9.0%	6.6%
COc1ccc(C(=O)/C(C#N)=N/Nc2cccc([N+](=O)[O-])c2)cc1	-22.3%	?	-7.3	?	23.1µM*	2.3%
COc1ccc(Nc2nc(-c3ccccc3O)nc3ccccc23)cc1	17.0%	-28.4%	-5.2	4.1%	-97.7%	5.4%
CCOc1ccc(-n2c(-c3ccc(Cl)cc3)c[n+]3c2SCC3)cc1	1.9%	2.5%	-4.6	0.4%	-14.2%	0.0%
N[C@@H]1CC[C@H](C(=O)N2CCC(Oc3cccc(C(F)(F)F)c3)CC2)C1	38.6%	·	·	·	·	·

Screens: PubChem BioAssay, National Center for Advancing Translational Sciences (NCATS)
